This excerpt belongs to a sample that is enriched for hits.
Pf Dd2 inh – Plasmodium falciparum Dd2 growth inhibition; P. falciparum Dd2 growth, SYBR Green, 72 h; Potency, µM (titrated, usually from 28.9 µM), inactives show top-dose activity, negative = inhibition, usual class: inhibitors; 120,000 tested, 4.3% active; AID 1347417; active = well fitted inhibition curve with a large enough effect;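 note: plate controls were DMSO vehicle for no effect and reference drug for full effect; nearly all actives have a fitted effect of over 65% in size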
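Readout: SYBR Green fluorescence, 485 nm excitation, 535 nm emission, after ~16 h lysis at 37C. Before that, Dd2-infected red cells (2.5% hematocrit) grew 72 h with compound, 29 uM top final concentration.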
* marks the source's active call; other numbers are inactive results; i = inactive; [ ] = dose if it differs, or a comment. Potency is the fitted concentration of half-maximal effect.

SMILES	Pf Dd2 inh
COc1cc(Nc2nc(-c3ccccc3F)no2)cc(OC)c1OC	12.6µM*
Cc1cc(C)c(C(=O)NCC(N)=O)c(=O)[nH]1	-11.1%
COCc1nc2nc(-c3ccccc3)c(-c3ccc([S+](C)(=O)[O-])cc3)cc2n1C	-30.9%[44.1 µM]
Cc1cc(C)c(CNC(=O)c2cc(-c3ccc(CO)cc3)cc3c2OCCN3C)c(=O)[nH]1	-10.4%[44.1 µM]
COCCOC1CCN(C(=O)COc2ccccc2)CC1	3.3%
Cc1nc(N2CCC(NC(=O)c3cc4ccccc4[nH]3)CC2)cc(C(F)(F)F)n1	2µM*
CN1CCC(N2CCN(C(=O)CCc3ccccc3)CC2)C1=O (configuration not stated)	16.0%
Cn1ccnc1CN1CCCC(c2ccc(C(=O)O)cc2)C1 (configuration not stated)	-2.9%
C[S+](=O)([O-])N1CCC(Cn2ccc3c(N4CCOCC4)nc(-c4ccncc4)cc32)CC1	i
COc1ccc(C(=O)NC2CCCN(c3cc(-c4ccc(F)cc4)[nH]n3)C2)cc1 (configuration not stated)	-10.8%
CCCNC(=O)[C@@H]1Cc2cn(Cc3nccn3C)c3cccc(c23)[C@H](CC(C)C)N1	10µM*
Cc1ccoc1C(=O)N1CC(F)(F)C[C@H]1c1nnc(C2CC2)o1	-14.0%
Cc1ccc(C)c(Nc2cc(C(=O)NCCCN(C)C3CCCCC3)c3ccccc3n2)c1	i
COCc1cc(C[C@@H]2CC[C@H](O)[C@@H](CNC(=O)Nc3ccccc3)O2)no1	12.9%[44.1 µM]
CCNC(=O)CC1=C2CCCCC2N(C)C1=O (configuration not stated)	-16.9%
COc1nccnc1NC1CCN(C(=O)NC2CCCC2)CC1	22.5%[5.79 µM]
O=C1[C@H]2CN(S(=O)(=O)c3ccc(F)cc3)CCN2C(=O)N1CCO	19.2%[44.1 µM]
CC(C)N1C[C@@H]2C[C@H]1C(=O)N(CC1CC1)c1ccccc1O2	11.2µM*
COc1ccc(OC)c(NC(=O)CSC2=Nc3ccccc3C3=NC(CCC(=O)NCc4ccccc4)C(=O)N23)c1 (configuration not stated)	12.6µM*
CNC(=O)N1C[C@@H](CN(C)C)[C@H](NS(=O)(=O)c2ccc3c(c2)CCC3)C1	20.7%
COc1ccc(/C=C/C(=O)Nc2ccc3nc4c(c(Nc5ccccc5OC)c3c2)CCCC4)cc1	1.26µM*
CCn1cc(C(=O)N2CCc3nc(NC)nc(C(=O)N4CCCC4)c3C2)c(C)n1	-1.5%
Cc1c(-c2cccc(NC(=O)Nc3ccc(Cl)cc3)c2)nc2ncccn12	-24.3%
COc1ncccc1-c1cc2c(ccn2CC2CCN(C)CC2)c(N2CCOCC2)n1	8.91µM*
Cc1ccc(NC(=O)/C(C#N)=C/c2ccccc2Cl)cc1C	18.5%
SMILES	Pf Dd2 inh
COCc1nnc2n1CCC(NC(=O)COc1ccc(F)cc1)CC2 (configuration not stated)	i
COc1cccc(CNC(=O)[C@@H]2C[C@@H](O)CN2C2CCN(C(=O)c3cccc(OC)c3)CC2)c1	-10.8%
Cc1cn(CCn2ccnc2-c2nc[nH]c2C)nn1	-6.4%
CO[C@H]1C(=O)N(C(C)C)[C@H]1C1CCN(C(=O)c2cccc3[nH]ccc23)CC1	-4.5%
COC(=O)c1c(C)sc(-c2c(-c3ccc4c(c3)OCCO4)[nH]c3c2c(=O)n(C)c(=O)n3C)c1O	-7.4%
CCN(CC)CCCNC(=O)CN1C(=O)COc2ccc(S(=O)(=O)N3CCC(C)CC3)cc21	5.8%
COC[C@@H]1CN(c2ncccn2)C[C@H]1C(=O)NCCn1cccn1	14.5%
CCOc1ccc(NC(=O)c2cc(S(=O)(=O)NC3CCCC3)ccc2F)cc1	-17.6%
CCOC(=O)c1ccc(NC(=O)c2cnn(-c3ccc(C)cc3C)c2C2CCN(C(=O)OC(C)(C)C)CC2)cc1	12.6µM*
CCCn1c2ccccc2c2cnn(CC(=O)NCCN(CC)CC)c(=O)c21	i
N#C/C(=C\c1ccc(-c2cccc(Cl)c2)o1)C(=O)Nc1cccc(C(F)(F)F)c1	17.3%
Cc1cn2nc(C(=O)Nc3ccccc3F)cc2c(N(C)Cc2ccccc2)n1	7.94µM*
O=C(c1ccccc1)N1CCN(C(=O)c2nnn3c2COC(c2ccccc2)C3)CC1 (configuration not stated)	i
COc1ccccc1NC(=O)Cn1nc2c(cc1=O)CCCC2	-11.8%
CC1=C(C(N)=O)C(c2ccc(C(C)C)cc2)n2nc(SCc3ccccc3F)nc2N1 (configuration not stated)	7.3%
Cc1cnc(-c2ccncc2)n1CCNC(=O)CCC1CCCC1	-2.1%
CC(=O)Nc1ccccc1-c1nc2ccccc2n(CC(=O)Nc2cccc(C(F)(F)F)c2)c1=O	25.0%
CCNC(=O)NCCc1ncc(C)n1CC1CC1	2.8%
C=CCNC(=O)CCc1c(CC)nn(-c2ccc(OC)cc2)c1Oc1ccccc1F	i
COc1ccc(CC(=O)Nc2ccc3nc(Nc4cccc(Cl)c4)cc(C)c3c2)cc1OC	i
COc1ccc(OC)c(S(=O)(=O)N2CCC(Oc3ccccc3-c3nc(C)no3)C2)c1 (configuration not stated)	-10.9%
Cc1cc(C)n(CCC(=O)N2CCC(N3C[C@H](O)C[C@H]3C(=O)NC3CCCCC3)CC2)n1	-24.4%
Cc1noc2c(N3CC[S+](=O)([O-])CC3)cc(-c3cccc(C(F)(F)F)c3)nc12	i
C=CCN1CCC2(CCC1=O)CN(c1ccc(C#N)cn1)CCN2C (configuration not stated)	-1.5%
O=C(Cc1c[nH]c2ncc(-c3cn[nH]c3)cc12)NCc1cccnc1	11.2µM*
SMILES	Pf Dd2 inh
Cc1ccc(C)c(CN2C(=O)c3ccccc3S(=O)c3ccc(C(=O)NCCc4ccc(Cl)cc4)cc32)c1 (configuration not stated)	5.01µM*
COc1cc(CN2CCC3(Cc4ccccc4CNC3=O)C2)cc(OC)c1 (configuration not stated)	-12.9%
O=C(CCc1ccnc(N2CCCC2)c1)NCc1ccc(F)c(Cl)c1	3.16µM*
CS(=O)(=O)N1CCCN(C(=O)NCc2ccccc2)CCNC(=O)CC1c1ccccc1 (configuration not stated)	3.2%
Cc1ccccc1CCC1CCCNC1 (configuration not stated)	11.2µM*
COCCCNC(=O)c1ccc2c(c1)N(Cc1ccccc1)C(=O)c1ccccc1S2	-14.6%
COc1ccc(CCNC(=O)c2ccc3c(c2)ncn3-c2ccc(C(C)C)cc2)cc1OC	11.2µM*
O=C(NC1CCN(c2nc3ncccc3o2)CC1)c1ccccc1	-11.6%[44.1 µM]
CN1C(=O)C(CC(=O)NCCCN2CCc3ccccc3C2)=C2CCCCC21 (configuration not stated)	-22.4%
CC(C)(C)c1ccc(-c2cc(C[C@H]3CNCC[C@H]3CC(=O)N3CCCCC3)no2)cc1	5.01µM*
CN1CCNc2nc(COc3ccccc3OC(F)(F)F)n(Cc3ccccc3)c2C1=O	i
O=C(c1ccccc1)N1CCCC(c2nn[nH]n2)C1 (configuration not stated)	49.9%
C[S+](=O)([O-])c1ccc(-c2nccc3c(=O)cc(-c4ccncc4)oc23)cc1	i
COc1ccc([C@@H]2CN(c3ncccc3C#N)C[C@H]2NC(C)=O)cc1	-6.5%
Cc1nn(C)c(C)c1S(=O)(=O)N1CCCC1c1noc(COc2ccc(F)cc2)n1 (configuration not stated)	-13.5%
COc1cncc(CN2CC[C@@H]3OCC(=O)N(Cc4ccccc4)[C@H]3CC2)c1	-9.4%[44.1 µM]
O=C(Cn1cccc1-c1nc(-c2ccc(F)cc2)no1)Nc1cccc(F)c1	-4.0%
O=C(NCCCN1CCCc2ccccc21)c1cccnc1N1CC2CC(C1)[C@H]1CCCC(=O)N1C2 (some centres not stated)	i
CCCCOc1ccc(C2C(C(=O)Nc3ccccc3OC)=C(C)Nc3nnnn32)cc1OC (configuration not stated)	i

From PubChem BioAssay
